# Calls of active or inactive are those of the source.
# Tests used:
# [1] = test system: Human papillomavirus type 1a protein E7 (residues 44-93); assay: small molecules binding HPV E7 44-93 – biochemical, small-molecule microarray, residues 44-93, 635 nm fluorescence, primary screen (AID 1108); details: fluorescence 635 nm, higher = more signal;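 note: E7 fragment applied at 1 µg/mL in TBST for 1 h at 4 C; score combines spot fluorescence with its signal to noise ratio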
# [2] = hepatitis C replication reporter changes, two-sided – Huh7 cells, luciferase reporter, HCV replication inhibitor project, primary screen (AID 1109); details: Huh7 HCV replicon luciferase reporter, 48 h; higher = more signal;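 note: huh7 hepatoma cells harbouring a luciferase neomycin HCV replicon reporter; luciferase luminescence as measure of HCV replicon replication; test concentration not given here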
# [3] = biological target: Left-right determination factor 2 (Homo sapiens) (UniProt O00292); assay: small molecules binding LEFTY2 protein – biochemical, small-molecule microarray, 635 nm fluorescence scan, primary screen (AID 1110); details: higher = more signal
# [4] = biological target: Calmodulin-1 (Homo sapiens) (UniProt P0DP23); assay: small molecules binding calmodulin-1 with EGTA – biochemical, small-molecule microarray, Cy5-labelled CALM1, profiling panel (AID 1111); details: Cy5-CALM1 binding fluorescence, higher = more signal;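 note: labelled calmodulin applied in Tris saline Tween buffer holding calcium plus EGTA and DTT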
# [5] = biological target: Calmodulin-1 (Homo sapiens) (UniProt P0DP23); assay: small molecules binding Ca-loaded calmodulin-1 – biochemical, small-molecule microarray, Cy5-labelled CALM1, plus calcium, artefact control for SMM control-protein annotation, profiling panel (AID 1112); details: Cy5-CALM1 binding fluorescence, higher = more signal;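 note: score merges spot fluorescence with signal to noise from triplicate slides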
# [6] = probe aWnt5a binding to arrayed compounds – biochemical, biotinylated probe, 635/667 nm fluorescence, primary screen (AID 1113); details: small-molecule microarray, higher = more signal;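 note: score merges 667 nm fluorescence intensity with signal-to-noise per printed feature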
# [7] = probe aShh binding to arrayed compounds – biochemical, biotinylated probe, 635/667 nm fluorescence, primary screen (AID 1114); details: small-molecule microarray, higher = more signal;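 note: probe is biotin-labelled aShh protein from a stem cell growth factor screen; measures binding of labelled protein to compounds printed on the slide; score merges feature fluorescence at 667 nm with signal-to-noise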
# [8] = probe aNog binding to arrayed compounds – biochemical, biotinylated probe, 635/667 nm fluorescence, primary screen (AID 1115); details: small-molecule microarray, higher = more signal;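 note: probe is biotinylated aNog protein used at 0.15 µg/mL for 1 h at 4 C; z-score combines 667 nm fluorescence of each spot with its signal to noise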
# [9] = biological target: Torsin-1A-interacting protein 1 (Homo sapiens) (UniProt Q5JTV8); assay: compound microarray binding of lysate hLAP1 – cell lysate, small-molecule microarray, COS7 lysate, 635/667 nm fluorescence, primary screen (AID 1116); details: 635 nm fluorescence, higher = more signal
# [10] = biological target: Alpha-bungarotoxin (Bungarus multicinctus) (UniProt P60615); assay: compounds binding labelled alpha-BTX control protein – biochemical, small-molecule microarray, Alexa647 label, 635/667 nm fluorescence, artefact control for SMM control protein annotation, profiling panel (AID 1117); details: alpha-BTX-A647 binding fluorescence, higher = more signal
# Albumin (Bos taurus) = Albumin (Bos taurus) (UniProt P02769); assay: compounds binding labelled BSA control protein – biochemical, small-molecule microarray, Alexa647 label, 635/667 nm fluorescence, artefact control for SMM control protein annotation, profiling panel (AID 1118); details: BSA-A647 binding, fluorescence 635 nm, higher = more signal;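 note: score merges 667 nm emission intensity and signal-to-noise per printed compound spot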
# [11] = probe aXIP binding to arrayed compounds – biochemical, NeuroSMM set, 635/667 nm fluorescence, primary screen (AID 1119); details: small-molecule microarray, higher = more signal, called active from +8 up or from −8 down;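 note: probe is the protein aXip251-270 applied at 1 µg/mL to compound-printed slides; binding of probe to printed compounds measured as 667 nm fluorescence plus signal to noise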
# [12] = probe aNOTCH3 binding on compound microarray – biochemical, small-molecule microarray, 635/667 nm fluorescence, primary screen (AID 1120); details: higher = more signal;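 note: probe is a biotin-tagged antibody raised against NOTCH3 rather than NOTCH3 protein; score merges spot fluorescence near 667 nm with spot signal to noise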
# [13] = probe aNOTCH2 binding on compound microarray – biochemical, small-molecule microarray, 635/667 nm fluorescence, primary screen (AID 1121); details: higher = more signal;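 note: score merges feature fluorescence read at 667 nm with its signal to noise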
# [14] = biological target: Carbonic anhydrase 2 (Homo sapiens) (UniProt P00918); assay: compounds binding carbonic anhydrase 2 – biochemical, small-molecule microarray, Alexa647-labelled CAII, profiling panel (AID 1122); details: CAII-A647 binding fluorescence, higher = more signal
# [15] = COS7 lysate on small-molecule microarray, probe aHis, 635 nm (AID 1123); details: COS7 cell lysate, fluorescence, higher = more signal;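 note: z-score combines 667nm fluorescence intensity with signal-to-noise per printed compound spot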
# [16] = probe aLAP1 signal on lysate-treated microarray – cell lysate, small-molecule microarray, COS7 lysate, primary screen (AID 1124); details: probe aLAP1, fluorescence, higher = more signal;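 note: lysate comes from COS7 cells expressing LAP1 and is applied at 0.3 µg/mL; score merges spot fluorescence near 667 nm with signal-to-noise over triplicate slides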
# Sam68 (KHDRBS1) = assay: compounds binding KHDRBS1 protein – biochemical, small-molecule microarray, 635 nm fluorescence, primary screen (AID 1125); details: higher = more signal;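 note: score merges 667 nm channel intensity with signal to noise over triplicate slides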
# [17] = test system: Chordin-like protein 2 (CHRDL2); assay: compounds binding chordin-like 2 – biochemical, small-molecule microarray, 635 nm fluorescence, primary screen (AID 1126); details: fluorescence 635 nm, higher = more signal;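 note: printed compound slides probed with Chrdl2 protein at 4 µg/mL for 1 h at 4 C; score merges 667 nm emission intensity with signal to noise over three replicate slides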
# [18] = biological target: Concanavalin-A (Canavalia ensiformis) (UniProt P02866); assay: compounds binding concanavalin A lectin – biochemical, small-molecule microarray, Alexa647 label, 635 nm, artefact control for SMM control protein annotation, primary screen (AID 1127); details: ConA-A647 binding fluorescence, higher = more signal;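 note: z combines 667 nm emission intensity with signal-to-noise across three replicate slides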
# Concanavalin-A (Canavalia ensiformis), sequence (P02866 whole entry, looked up): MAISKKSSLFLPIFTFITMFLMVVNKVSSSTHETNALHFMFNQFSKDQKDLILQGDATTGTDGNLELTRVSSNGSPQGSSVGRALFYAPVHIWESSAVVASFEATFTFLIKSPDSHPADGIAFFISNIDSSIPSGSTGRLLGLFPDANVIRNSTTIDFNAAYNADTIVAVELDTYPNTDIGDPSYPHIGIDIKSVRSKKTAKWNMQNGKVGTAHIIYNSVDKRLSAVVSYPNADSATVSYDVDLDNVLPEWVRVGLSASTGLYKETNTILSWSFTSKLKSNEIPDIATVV
# Left-right determination factor 2 (Homo sapiens), sequence (O00292 whole entry, looked up): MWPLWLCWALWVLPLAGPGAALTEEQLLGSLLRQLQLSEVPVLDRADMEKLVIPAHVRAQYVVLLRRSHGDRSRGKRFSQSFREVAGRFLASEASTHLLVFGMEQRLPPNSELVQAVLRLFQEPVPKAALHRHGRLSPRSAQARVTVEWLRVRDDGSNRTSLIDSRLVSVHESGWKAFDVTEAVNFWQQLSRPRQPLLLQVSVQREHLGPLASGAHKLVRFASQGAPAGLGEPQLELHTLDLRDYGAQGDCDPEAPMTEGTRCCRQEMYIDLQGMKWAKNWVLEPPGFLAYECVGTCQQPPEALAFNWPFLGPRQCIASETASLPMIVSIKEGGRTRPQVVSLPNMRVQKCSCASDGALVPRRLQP
# Alpha-bungarotoxin (Bungarus multicinctus), sequence (P60615 whole entry, looked up): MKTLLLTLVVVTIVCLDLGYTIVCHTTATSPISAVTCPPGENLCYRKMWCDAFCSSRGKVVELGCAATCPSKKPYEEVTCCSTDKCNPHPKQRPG
# Torsin-1A-interacting protein 1 (Homo sapiens), sequence (Q5JTV8 whole entry, looked up): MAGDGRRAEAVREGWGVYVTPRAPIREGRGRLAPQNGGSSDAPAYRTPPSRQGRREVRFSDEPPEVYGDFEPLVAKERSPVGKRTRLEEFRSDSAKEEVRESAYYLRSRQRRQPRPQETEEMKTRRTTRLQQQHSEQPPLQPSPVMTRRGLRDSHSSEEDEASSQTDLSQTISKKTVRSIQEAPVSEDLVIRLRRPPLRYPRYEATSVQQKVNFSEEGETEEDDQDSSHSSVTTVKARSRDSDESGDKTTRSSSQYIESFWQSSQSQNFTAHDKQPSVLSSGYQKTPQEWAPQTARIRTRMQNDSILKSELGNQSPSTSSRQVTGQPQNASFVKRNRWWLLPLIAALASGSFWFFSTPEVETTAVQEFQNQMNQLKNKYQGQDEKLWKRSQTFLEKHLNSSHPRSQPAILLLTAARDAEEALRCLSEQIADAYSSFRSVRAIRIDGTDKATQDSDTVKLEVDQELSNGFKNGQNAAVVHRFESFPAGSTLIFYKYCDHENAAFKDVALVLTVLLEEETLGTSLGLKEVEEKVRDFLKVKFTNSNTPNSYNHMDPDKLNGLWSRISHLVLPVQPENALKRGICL
# Albumin (Bos taurus), sequence (P02769 whole entry, looked up): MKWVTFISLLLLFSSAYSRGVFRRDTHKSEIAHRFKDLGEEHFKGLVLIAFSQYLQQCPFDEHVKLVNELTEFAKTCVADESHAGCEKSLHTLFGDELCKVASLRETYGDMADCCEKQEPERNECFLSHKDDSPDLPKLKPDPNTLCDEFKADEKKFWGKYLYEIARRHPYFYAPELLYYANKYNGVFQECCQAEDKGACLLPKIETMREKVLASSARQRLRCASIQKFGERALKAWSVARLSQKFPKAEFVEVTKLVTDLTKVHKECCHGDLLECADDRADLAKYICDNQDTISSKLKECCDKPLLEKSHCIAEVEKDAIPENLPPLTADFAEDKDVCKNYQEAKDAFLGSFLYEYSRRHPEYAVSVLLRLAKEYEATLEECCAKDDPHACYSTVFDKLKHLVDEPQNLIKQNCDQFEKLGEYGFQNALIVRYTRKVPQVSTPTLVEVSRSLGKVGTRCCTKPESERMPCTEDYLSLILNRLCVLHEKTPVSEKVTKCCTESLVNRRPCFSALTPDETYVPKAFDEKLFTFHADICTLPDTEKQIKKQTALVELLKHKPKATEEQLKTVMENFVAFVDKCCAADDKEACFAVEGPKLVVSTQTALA
Structure (SMILES),composite z-score [1],z-score [2],composite z-score [3],composite z-score [4],composite z-score [5],composite z-score [6],composite z-score [7],composite z-score [8],composite z-score [9],composite z-score [10],composite z-score (Albumin (Bos taurus)),composite Z-score [11],composite z-score [12],composite z-score [13],composite z-score [14],composite z-score [15],composite z-score [16],composite z-score (Sam68 (KHDRBS1)),composite z-score [17],composite z-score [18]
Cc1ccc(C(C)CC(O)C2C=CC3C(=O)N(c4ccccc4)C(=O)C3N2Nc2ccccc2)o1 (stereo not given),1.44,-0.741,0.285,1.3,0.125,0.0802,0.308,1.5,0.789,1.3,0.804,-0.474 (inactive),0.257,-0.0303,0.382,1.55,0.412,1.29,-0.19,1.09
NC(=O)NCC#Cc1ccc2c(c1)[C@]1(C(=O)N2)[C@H](c2ccccc2OCCO)N2[C@H](c3ccccc3)[C@H](c3ccccc3)OC(=O)[C@H]2[C@@H]1C(=O)O,1.27,-0.331,-0.351,0.505,0.629,-0.169,-0.0035,-0.359,0.299,0.589,0.276,0.155 (inactive),-0.245,-0.0772,0.496,0.259,0.931,0.293,-0.128,0.96
O=C(C1N=C(c2ccc(OCCCO)cc2)N(c2ccccc2)O1)N1CCCCC1 (stereo not given),1.26,0.65,0.413,2,0.867,0.0454,-0.229,0.411,1.25,1.85,0.909,1.91 (inactive),0.304,0.116,0.718,2.31,0.936,1.29,0.165,1.2
CC(=O)N1CC2(CC2)CC1c1ccccc1 (stereo not given),0.753,0.677,0.171,0.107,0.0916,1.19,-0.227,2.15,0.791,-0.217,0.336,0.204 (inactive),0.77,0.172,0.671,1.88,0.562,0.913,0.0586,-0.0459
[N-]=[N+]=Nc1ccccc1C[C@]1(C(=O)N2CCOCC2)COC(c2ccc(OCCCO)cc2)=N1,1.41,-1.72,-0.253,0.201,-0.554,0.0317,0.14,-0.527,1.08,0.664,0.808,0.04 (inactive),0.373,-0.118,0.763,2.21,-0.181,1.29,-0.646,0.99
O[C@@H](Cc1ccccc1)[C@@H](/C=C/C1CC1)N(CC#Cc1ccccc1)Cc1ccccc1Br,-0.0988,-2.71,-0.804,-0.582,0.282,-0.203,-0.0769,-0.224,-0.183,-0.288,-0.144,0.586 (inactive),-0.218,-0.171,-0.0441,0.41,0.146,-1.33,-1.36,-0.564
CC[C@@H]1O[Si](C(C)C)(C(C)C)c2c1cc(-c1cc(C)c(OC)c(C)c1)nc2-c1ccc(Oc2ccccc2)cc1,-0.871,-0.748,-0.389,-0.162,0.0543,-0.117,-0.299,-0.103,-0.386,0.0748,-0.145,-0.837 (inactive),-0.0967,-0.141,-0.272,0.133,-0.006,-0.807,-0.77,-0.0734
COC(=O)C1=CC(CCCO)=CC(c2ccc(CN3CCCC3)cc2)N(Cc2cccc(OC(F)(F)F)c2)C=C1C(=O)OC (stereo not given),1.38,-1.18,0.0706,2.08,0.695,-0.172,-0.0953,0.947,2.1,1.89,0.996,0.29 (inactive),0.133,-0.0502,0.387,2.21,0.612,1.3,-0.551,1.11
O=c1cccc(-c2ccc([N+](=O)[O-])cc2)o1,0.79,-0.885,0.37,-0.273,-0.389,0.0775,0.199,-0.208,1.11,0.38,-0.293,0.46 (inactive),0.0692,-0.154,0.365,0.403,0.633,0.795,0.075,-0.549
C=CCNC(=O)[C@@H]1[C@H]2C(=O)O[C@H](c3ccccc3)[C@H](c3ccccc3)N2[C@H](c2ccccc2OCCO)[C@@]12C(=O)N(C(=O)OCCOC)c1ccc(C#CC3(O)CCCCCC3)cc12,1.23,-2.27,0.694,0.66,0.212,-0.0566,-0.0035,-0.0224,1.35,0.859,0.351,0.0141 (inactive),0.11,-0.0708,0.354,2.15,0.618,1.29,0.755,1.07
C=CC[C@@]1(C(=O)NCCCOC)N=C(c2ccc(OCCCO)cc2)O[C@@H]1c1ccccc1N=[N+]=[N-],1.44,-1.09,-0.553,0.968,-0.105,-0.0519,0.0639,0.291,0.905,0.767,0.896,-0.349 (inactive),0.356,-0.125,0.224,1.73,0.209,1.01,-0.325,0.562
